{"source": "PubChem BioAssay (NCATS)", "note": "Results filed as inconclusive are left out. Unmarked numbers belong to inactive results. Unless noted, calls come from the whole dose curve. Potency is the fitted concentration of half-maximal effect.", "data": [{"assay": "Cell Viability - Hek293 (AID 427;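 active = compounds whose dose-response curve shows a full or clear partial loss of cell viability, called from curve shape rather than a numeric limit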;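 note: cells exposed to compound for 40 hours at 37 °C before reading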)", "settings": "qHTS", "method_in_brief": "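AC50 values derive from Hill-modelled concentration-response of ATP-based luminescence, normalized between DMSO-only and 100 uM tamoxifen controls. Cells were exposed in complete culture medium for 40 hr at 37 °C before detection.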", "units": {"Potency": "µM"}, "values": [{"smiles": "CCC1CO1", "note": "(stereo not given)", "Potency": "> 92"}, {"smiles": "FC(F)(F)c1cccc(Cl)c1", "Potency": "> 92"}, {"smiles": "O=Nc1ccc(NO)cc1", "Potency": "> 92"}, {"smiles": "CC(=O)Nc1ccc(C)cc1", "Potency": "> 92"}, {"smiles": "C=Cc1ccccn1", "Potency": "> 92"}, {"smiles": "CCNc1ccccc1", "Potency": "> 92"}, {"smiles": "Cc1ccccc1Br", "Potency": "> 92"}, {"smiles": "O=C(O)CNC(=O)c1ccc([N+](=O)[O-])cc1", "Potency": "> 92"}, {"smiles": "CCCCC/C=C/C=C/C=O", "Potency": "> 92"}, {"smiles": "C=C(C)C(=O)OCC(C)C", "Potency": "> 92"}, {"smiles": "C[C@@H]1CC2(OC[C@]3(C)O[C@H]23)O[C@H]2C[C@@]3(C)[C@@H]4CC[C@H]5C(C)(C)C(O[C@@H]6OC[C@@H](O)[C@H](O)[C@H]6O)CC[C@@]56C[C@@]46CC[C@]3(C)[C@@H]12", "note": "(stereo not given in full)", "Potency": "> 92"}, {"smiles": "c1ccc2n[nH]nc2c1", "Potency": "> 92"}, {"smiles": "C/C=C1\\CC2C=CC1C2", "note": "(stereo not given)", "Potency": "> 92"}, {"smiles": "CCC(O)C(C)(C)C", "note": "(stereo not given)", "Potency": "> 92"}, {"smiles": "CCOC(=O)OCC", "Potency": "> 92"}, {"smiles": "CC(=O)OCc1ccco1", "Potency": "> 92"}, {"smiles": "COc1ccccc1[N+](=O)[O-]", "Potency": "> 92"}, {"smiles": "CCCCC(CC)COCC1CO1", "note": "(stereo not given)", "Potency": "> 92"}, {"smiles": "Cc1c(N)cccc1[N+](=O)[O-]", "Potency": "> 92"}, {"smiles": "ClC/C=C/CCl", "Potency": "> 92"}, {"smiles": "N#CCc1ccccc1[N+](=O)[O-]", "Potency": "> 92"}, {"smiles": "Cc1cccc(C)c1[N+](=O)[O-]", "Potency": "> 92"}, {"smiles": "Cc1ccc2ccccc2c1[N+](=O)[O-]", "Potency": "> 92"}, {"smiles": "CCCOCC(C)O", "note": "(stereo not given)", "Potency": "> 92"}, {"smiles": "CSc1ccc(C=O)cc1", "Potency": "> 92"}, {"smiles": "CC(O)COC(C)(C)C", "note": "(stereo not given)", "Potency": "> 92"}, {"smiles": "Fc1ccccc1", "Potency": "> 92"}, {"smiles": "NC(=O)NC(N)=O", "Potency": "> 92"}, {"smiles": "C=CC(=O)NC(C)C", "Potency": "> 92"}, {"smiles": "CCOC(=O)C(C)C(C)=O", "note": "(stereo not given)", "Potency": "> 92"}, {"smiles": "O=C(O)c1ccc(Cl)cc1Cl", "Potency": "> 92"}, {"smiles": "C=C(C)C1CC=C(C)C(OC(C)=O)C1", "note": "(stereo not given)", "Potency": "> 92"}, {"smiles": "O=C(O)c1ccccc1Cl", "Potency": "> 92"}, {"smiles": "CCOCCOCC", "Potency": "> 92"}, {"smiles": "CCCCCCCCN", "Potency": "> 92"}, {"smiles": "CC(C)=CCC/C(C)=C/C=O", "Potency": "> 92"}, {"smiles": "C/C=C(/C)C#N", "Potency": "> 92"}, {"smiles": "CC(C)(c1cc(Br)c(OCC(Br)CBr)c(Br)c1)c1cc(Br)c(OCC(Br)CBr)c(Br)c1", "note": "(stereo not given)", "Potency": "> 92"}, {"smiles": "Cc1cc(C(=O)O)ccc1[N+](=O)[O-]", "Potency": "> 92"}, {"smiles": "CN(C)CCCNCCCN", "Potency": "> 92"}]}, {"assay": "Cell Viability - HepG2 (AID 433)", "settings": "qHTS", "method_in_brief": "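Cytotoxicity is scored as loss of intracellular ATP in HepG2 cells exposed to compounds for 40 h. Concentration-response curves, normalized to DMSO and 100 uM tamoxifen, give AC50 values.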", "units": {"Potency": "µM"}, "values": [{"smiles": "CCC1CO1", "note": "(stereo not given)", "Potency": "> 92"}, {"smiles": "FC(F)(F)c1cccc(Cl)c1", "Potency": "> 92"}, {"smiles": "O=Nc1ccc(NO)cc1", "Potency": "> 92"}, {"smiles": "CC(=O)Nc1ccc(C)cc1", "Potency": "> 92"}, {"smiles": "C=Cc1ccccn1", "Potency": "> 92"}, {"smiles": "CCNc1ccccc1", "Potency": "> 92"}, {"smiles": "Cc1ccccc1Br", "Potency": "> 92"}, {"smiles": "O=C(O)CNC(=O)c1ccc([N+](=O)[O-])cc1", "Potency": "> 92"}, {"smiles": "CCCCC/C=C/C=C/C=O", "Potency": "> 92"}, {"smiles": "C=C(C)C(=O)OCC(C)C", "Potency": "> 92"}, {"smiles": "C[C@@H]1CC2(OC[C@]3(C)O[C@H]23)O[C@H]2C[C@@]3(C)[C@@H]4CC[C@H]5C(C)(C)C(O[C@@H]6OC[C@@H](O)[C@H](O)[C@H]6O)CC[C@@]56C[C@@]46CC[C@]3(C)[C@@H]12", "note": "(stereo not given in full)", "Potency": "> 92"}, {"smiles": "c1ccc2n[nH]nc2c1", "Potency": "> 92"}, {"smiles": "C/C=C1\\CC2C=CC1C2", "note": "(stereo not given)", "Potency": "> 92"}, {"smiles": "CCC(O)C(C)(C)C", "note": "(stereo not given)", "Potency": "> 92"}, {"smiles": "CCOC(=O)OCC", "Potency": "> 92"}, {"smiles": "CC(=O)OCc1ccco1", "Potency": "> 92"}, {"smiles": "COc1ccccc1[N+](=O)[O-]", "Potency": "> 92"}, {"smiles": "CCCCC(CC)COCC1CO1", "note": "(stereo not given)", "Potency": "> 92"}, {"smiles": "Cc1c(N)cccc1[N+](=O)[O-]", "Potency": "> 92"}, {"smiles": "ClC/C=C/CCl", "Potency": "> 92"}, {"smiles": "N#CCc1ccccc1[N+](=O)[O-]", "Potency": "> 92"}, {"smiles": "Cc1cccc(C)c1[N+](=O)[O-]", "Potency": "> 92"}, {"smiles": "Cc1ccc2ccccc2c1[N+](=O)[O-]", "Potency": "> 92"}, {"smiles": "CCCOCC(C)O", "note": "(stereo not given)", "Potency": "> 92"}, {"smiles": "CSc1ccc(C=O)cc1", "Potency": "> 92"}, {"smiles": "CC(O)COC(C)(C)C", "note": "(stereo not given)", "Potency": "> 92"}, {"smiles": "Fc1ccccc1", "Potency": "> 92"}, {"smiles": "NC(=O)NC(N)=O", "Potency": "> 92"}, {"smiles": "C=CC(=O)NC(C)C", "Potency": "> 92"}, {"smiles": "CCOC(=O)C(C)C(C)=O", "note": "(stereo not given)", "Potency": "> 92"}, {"smiles": "O=C(O)c1ccc(Cl)cc1Cl", "Potency": "> 92"}, {"smiles": "C=C(C)C1CC=C(C)C(OC(C)=O)C1", "note": "(stereo not given)", "Potency": "> 92"}, {"smiles": "O=C(O)c1ccccc1Cl", "Potency": "> 92"}, {"smiles": "CCOCCOCC", "Potency": "> 92"}, {"smiles": "CCCCCCCCN", "Potency": "> 92"}, {"smiles": "CC(C)=CCC/C(C)=C/C=O", "Potency": "> 92"}, {"smiles": "C/C=C(/C)C#N", "Potency": "> 92"}, {"smiles": "CC(C)(c1cc(Br)c(OCC(Br)CBr)c(Br)c1)c1cc(Br)c(OCC(Br)CBr)c(Br)c1", "note": "(stereo not given)", "Potency": "> 92"}, {"smiles": "Cc1cc(C(=O)O)ccc1[N+](=O)[O-]", "Potency": "> 92"}, {"smiles": "CN(C)CCCNCCCN", "Potency": "> 92"}]}]}
